Screening results deposited in PubChem by Broad Institute.
Only a selection was taken, and hits are over-represented in it overall.
Tg IFNy HTS – T. gondii growth inhibition with IFN-gamma, primary screen, cell-based. Toxoplasma gondii growth in IFN-gamma-treated host cells; stronger effect = lower value. activity change, negative = inhibition, % (concentration not given with the values). 69,000 compounds, 3.8% hits. AID 1259416, 2018; in the data active = activity change below about -70%, passing the limit was not always enough;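 note: host cells are HeLa cells infected with Toxoplasma gondii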
* hit, by the source's call; ! = not confirmed by another sample.

SMILES	Tg IFNy HTS
CSC1=NC(=Nc2c(C)cccc2C)C2(CCCCC2)N1c1cccc(C)c1	-57
Cc1cccc(NC(=O)c2ccc(-c3nc(CN4CCN(c5ccccc5)CC4)c(C)o3)cc2)c1C	45
CSc1cccc(NC(=O)c2nc(Nc3cccc(C)c3)c3ccccc3n2)c1	-82*
CCOc1ccc(-c2nc(CN(C)S(=O)(=O)c3ccc(C)c(C)c3)c(C)o2)cc1	-102*
O=c1[nH]cnc2c1sc1nc(-c3ccccc3)cc(-c3ccccc3)c12	-9
CCc1cnc(N2CCC3(CC2)NC(=O)CC3c2ccncc2)nc1 (configuration not stated)	-7
CC(=O)N1CCC(C(=O)NCc2ccccc2)(N(C(=O)c2ccc(C)cc2)c2ccc(F)cc2)CC1	-10
O=C1CCCN1CCn1ccnc1-c1ccncc1	3
c1ccc(CNc2nc(N3CCOCC3)nc(N3CCOCC3)n2)cc1	-83*
CCc1cc(C(=O)c2ccc(OC)cc2)c(NC(=O)CN2CCOCC2)s1	-8
CN(C)C(=O)c1noc2c1CN(C(=O)c1ccc(CC3CCCNC3)cc1)CC2 (configuration not stated)	7
O=C(O)c1cc([N+](=O)[O-])ccc1NCCCc1ccccc1	30
Cc1nc(-c2ccccn2)nc(N2CCN(CCO)CC2)c1Cl	-14
c1coc(-c2cnc(NCCN3CCOCC3)nc2-c2ccco2)c1	-4
O=C(CCC1CCCN(C(=O)C2=CCCCC2)C1)NCc1ccccc1F (configuration not stated)	-28
COc1ccc(-c2nc(CNS(=O)(=O)c3c(C)cc(C)cc3C)c(C)o2)cc1	39
Cc1nccn1CCN(C)c1nc(C(C)(C)C)nc2c1cnn2C	-12
c1cncc(-c2[nH]c3ncccc3c2CN2CCSCC2)c1	-34
O=C(c1cscn1)N1CC2CN(Cc3ccc(C(F)(F)F)cc3)C2C1 (configuration not stated)	5
CCOC(=O)[C@@]12CC=CCN(C(=O)c3ccc(Cn4cccn4)o3)[C@@H]1CCC2	-6
Cc1ccc(C)c(-c2coc(-c3ccc(NC(=O)Nc4ccccc4)cc3)n2)c1	1
O=C(NCCCN1CCOCC1)c1csc(-c2ccc(N3CCCC3)nc2)n1	-1
Cc1cc(N(C)Cc2cc(C(C)C)on2)nc(-c2cccnc2)n1	-60
O=C(O)C(=O)O.O=C(O)C(=O)O.O=C(O)C(=O)O.[Bi].[Bi]	25
CC(=O)O[C@@H]1C[C@@]2(C)C(CC[C@@H]2C(C)=O)C2CCC3=CC(=O)CC[C@]3(C)C21 (some centres not stated)	13
SMILES	Tg IFNy HTS
O=S(=O)(c1ccc(F)cc1)N1CCC2(CC1)Nc1cc(F)ccc1-n1cccc12	14
CC(C)=CCC/C(C)=C/COc1ccc2ccc(=O)oc2c1	19
O=C(CC1CC2(CCN(Cc3ccccn3)CC2)Oc2ccccc21)NCC1CC1 (configuration not stated)	13
Cc1noc(C)c1NC(=O)Nc1ccc2c(c1)C(=O)N([C@@H](C)CO)C[C@@H](C)[C@@H](CN(C)S(=O)(=O)c1cccs1)OCCCC[C@@H](C)O2	3
Cc1ccc(C)c(-n2c(C)cn3c4c(=O)n(CCN5CCOCC5)c(=O)n(C)c4nc23)c1	-76*
CCn1ncnc1C1CC(=O)Nc2cc3[nH]ncc3cc21 (configuration not stated)	-13
COC1C(O)C(CO)OC1n1cnc2c(NC3CCCCC3)ncnc21 (configuration not stated)	12
N#Cc1ccc(N2CC3(CCN(C(=O)c4cnccn4)C3)CC2=O)cc1 (configuration not stated)	115
O=C(Nc1ccc2c(c1)CS(=O)(=O)C2)c1cccs1	48
COc1ccc(CCNC(=O)c2nc(-c3cccc(F)c3)n3c2CCCCC3)cc1OC	-115*
C[C@@H]1CCCCO[C@H](CN(C)S(=O)(=O)c2ccccc2)[C@H](C)CN([C@@H](C)CO)C(=O)c2cc(NC(=O)Nc3ccc4c(c3)OCO4)ccc2O1	251
Cc1c(C)c(C)c(CSCc2n[nH]c(=S)n2-c2ccc(F)cc2)c(C)c1C	-86*
COc1ccc(CC(=O)N2CCC3(CC2)NC(=O)c2cc(F)ccc2N3C)cc1	42
COc1cccc(-n2c(=O)c(C(=O)NCc3ccc(F)cc3)c(O)c3cccnc32)c1	16
c1ccc(CNc2cc(-c3nccc4occc34)c3cc[nH]c3n2)nc1	12
COc1cc(C[C@H]2C(=O)OC[C@@H]2Cc2ccc(OC)c(OC)c2)ccc1O	-27
CC(C)(C)c1ccc(C(=O)N2CCN(C(=O)c3ccc(C(C)(C)C)cc3)CC2)cc1	-49
O=C(O)CC1CC2(CCN(C(=O)Cc3cccnc3)CC2)Oc2ccccc21 (configuration not stated)	5
Cc1[nH]c(SCC(=O)Nc2nccs2)nc1Cc1ccccc1	-11
COc1ccccc1/C=C/c1nn2c(COc3ccc(F)cc3)nnc2s1	-91*
Cc1cc(C)c(NC(=O)CN2C(=O)CCc3cc(S(=O)(=O)N4CCCCC4C)ccc32)c(C)c1 (configuration not stated)	-43
O=C(c1ccco1)N1CC[C@H]2[C@@H]1CC(=O)N2c1ccsc1	-4
COc1ccc(F)c(CN2CCC(NS(C)(=O)=O)CC2)c1Cl	4
COc1ccc(OC)c(CNC(=O)c2nc(Nc3ccc(C)cc3)c3ccccc3n2)c1	-41
O=C(c1cc(-c2ccn[nH]2)n2ccccc12)N1CCCCC1	-11
SMILES	Tg IFNy HTS
CCn1c(=O)c(-c2nc(-c3ccc(C(=O)OC)cc3)no2)c(O)c2ccccc21	30
Cc1ccc(NC(=O)NCC(c2cccnc2)c2cn(C)c3ccccc23)cc1C (configuration not stated)	117
O=C(COc1ccc(Cl)cc1)NCc1ccccc1	97
Cc1noc(C[C@@H]2COC[C@H]3CN(C(=O)c4ccccn4)C[C@H]23)n1	-9
Cc1cc(C)cc(NC(=S)Nc2ccc(Oc3ccc(OC(F)(F)F)cc3)cc2)c1	-106*
Cc1cc(C)n(Cc2nc(-c3ccc(NC(=O)c4ccc(N(C)C)cc4)cc3)oc2C)n1	66
c1ccc(-c2nnc(-c3ccccn3)nc2-c2ccccc2)cc1	-103*
Cc1nnsc1C(=O)N1CCCC(c2n[nH]c(=O)n2-c2ccccc2)C1 (configuration not stated)	-17
Cc1ccc(NC(=O)CN2C(=O)CCc3cc(S(=O)(=O)N4CCC(C)CC4)ccc32)cc1F	-47
O=C(c1ccc2c(c1)CCC(=O)N2Cc1ccccc1)N1CCN(c2ccc(F)cc2)CC1	-108*
Cn1cc(-c2ccncc2)c(-c2ccc(CNC(=O)COCC3CCCCO3)cc2)n1 (configuration not stated)	-92*
O=C(Nc1ccc(-c2nc(-c3ccccc3)co2)cc1)c1ccccc1Cl	32
N#Cc1cccc(CN2CCC3C2CC(=O)N3Cc2ccncc2)c1 (configuration not stated)	42
CN1C(=O)CCc2cc(NS(=O)(=O)c3cccc(Cl)c3)ccc21	-12
CCc1ccccc1NC(=O)C1=C(C)C(=O)OC12CCN(CC)CC2	4
O=C(CN1C(=O)CCc2cc(Br)ccc21)NC1CCCc2ccccc21 (configuration not stated)	-94*
O=C(NCCc1c[nH]c2ccc(Cl)cc12)c1cc(-c2ccccn2)nc2ccccc12	-70
O=C(COc1ccc(-c2cnc3ccccc3n2)cc1)c1cccs1	-85*
CCn1nc(CC(C)C)cc1C(=O)N1CCn2cncc2C1	10
CC(C)n1cnc2c(NCC3CC3)nc(C3CCN(C(=O)c4ccccc4)CC3)cc21	-82*
COc1ccc(-c2nc(N3CCCC3)c3ccccc3n2)cc1	-63
CCN(CC)c1cc(N2CC(N3CCCCC3C)C2)nc(N)n1 (configuration not stated)	-7
